{"source": "PubChem BioAssay AID743480", "about": "(Broad Institute, 2014)", "note": "The other results are listed elsewhere or left out. Unmarked numbers belong to inactive results.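 How the source made its calls: active means compounds whose fitted half-maximal signal-loss concentration is at most twice their highest valid dose; inconclusive means flat curve with 30 to 70% signal loss, or poor fit; inactive means the rest.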"}
{"test": "HepG2 viability loss by ATP level – cell-based, CellTiter-Glo luminescence, cherry-pick, set 4, cytotoxicity control, dose response (AID 743480)", "conditions": "72 h; series mostly up to 26 µM; activity change, negative = cytotoxicity: at the top concentration", "units": {"activity change, negative = cytotoxicity": "unspecified"}}
{"smiles": "CC[C@H]1OC(=O)[C@H](C)[C@@H](O[C@H]2C[C@@](C)(OC)[C@@H](O)[C@H](C)O2)[C@H](C)[C@@H](O[C@@H]2O[C@H](C)C[C@H](N(C)C)[C@H]2O)[C@](C)(O)C[C@@H](C)[C@@H]2N[C@@H](COCCOC)O[C@H]([C@H]2C)[C@]1(C)O", "activity change, negative = cytotoxicity": 23.7}
{"smiles": "COc1ccc(Cn2c(-c3ccc(Cl)cc3)c[n+]3ccccc23)cc1", "activity change, negative = cytotoxicity": 9.96}
{"smiles": "C=CCNC(=O)c1ccccc1NC(=O)c1ccc(Cl)c(S(=O)(=O)Nc2cccc(C)c2C)c1", "activity change, negative = cytotoxicity": 13}
